Each structure is given as a SMILES string. Hit rate of the full screen: of about 360,000 compounds, about 11,000 (3.1%) were called active. Another 2% or so got no clear call; they are omitted. Rule as the data show it: active = fluorescence intensity above about 16000; inconclusive = no clear call, values can overlap the other calls; inactive = below that. The list comes from a sample in which actives are over-represented; it also holds similar structures and randomly drawn compounds.

The nature of the assay: counter-screen for toxin protease inhibitors: compound fluorescence, primary screen, artefact control for toxin protease inhibitor project, biochemical, multiplex microsphere, HTS (AID 624483). The note with it: compound autofluorescence counterscreen, microsphere flow cytometry; stronger effect = higher value. Background: A counterscreen serves to expose hits that act by an unwanted route or on another target.
Regarding `O=S(=O)(NC1CCCCC1N1CCC(O)CC1)c1ccc(Cl)cc1` (stereo not drawn), the fluorescence intensity was 38100 (active).

Turning to `COc1cc(C2C(C(=O)Nc3ccccc3OC)=C(C)Nc3ncnn32)ccc1O` (stereo not drawn), the fluorescence intensity was 6420 (inactive).

`O=C(CSc1nnc(COc2ccc(Cl)cc2)n1Cc1ccco1)N1CCNC1=O`: the fluorescence intensity was 5560 (inactive).

For `O=C(O)C1CCCN1S(=O)(=O)c1ccc2c(c1)CCC2` (stereo not drawn), the fluorescence intensity is 7810 (inactive).

For the compound `O=C(CN1CCN(C/C=C/c2ccccc2)CC1)Nc1ccc(F)cc1F`, the fluorescence intensity is 4560 (inactive).

In the case of `NCCCCC(C(=O)O)N(C(=O)OCc1ccccc1)C(=O)OCc1ccccc1` (stereo not drawn), the fluorescence intensity was 4320 (inactive).

On to `CCCC(=O)N1c2ccccc2NC2=C(C(=O)CCC2)C1c1ccc(F)cc1` (stereo not drawn), for which the fluorescence intensity was 6490 (inactive).

For `CCCNC(=O)C1(C)CCN(Cc2ccc(Cl)c(Cl)c2)C1` (stereo not drawn), the fluorescence intensity was 4070 (inactive).

For `CCN(CC)S(=O)(=O)c1cc(C(=O)Nc2ccccn2)ccc1C`, the fluorescence intensity is 24700 (active).

Consider `Cc1ccc(C(=O)Nc2nnc(-c3ccncc3)s2)o1`, for which the fluorescence intensity is 20300 (active).

Take `CN(C(=O)CN1C(=O)CCSc2ccc(S(=O)(=O)N3CCCC3)cc21)c1ccccc1`: the fluorescence intensity is 5730 (inactive).

`O=C(Nc1cccc(C(=O)NC2CC2)c1)c1ccc(F)c(S(=O)(=O)N2CCOCC2)c1`: the fluorescence intensity was 6040 (inactive).

Regarding `O=C1NC(c2ccccc2)Oc2ccccc21` (stereo not drawn), the fluorescence intensity is 3320 (inactive).

Turning to `Cc1cccc(C)c1NC(=O)CN1CCN(c2ccc(F)cc2)CC1`, the fluorescence intensity was 5760 (inactive).

Consider `COc1ccc(C(C)C)cc1-c1ccc2nncn2c1`, for which the fluorescence intensity was 3610 (inactive).

For `CCNC(=O)NC(=O)C(C)OC(=O)c1cc(S(=O)(=O)N2CCCCCC2)ccc1OC` (stereo not drawn), the fluorescence intensity was 3480 (inactive).

Consider `CCOC(=O)C1(C)CCCN(C(=O)c2ccc(N(C)C)cc2)C1` (stereo not drawn), for which the fluorescence intensity was 9620 (inactive).

Take `Cc1[nH]c2ccccc2c1C(=O)CN1CCCC(C)C1` (stereo not drawn): the fluorescence intensity was 3780 (inactive).

As for `CC(C)(C)S(=O)N1Cc2cc(C(=O)NCCCN3CCOCC3)nc(-c3cccc(-c4cc5ccccc5o4)c3)c2[C@H]1CCO` (stereo partly drawn), the fluorescence intensity is 4620 (inactive).

On to `CCCNC(=O)C1(C)CCN1C(=O)Cc1ccc(-c2ccccc2)cc1` (stereo not drawn), for which the fluorescence intensity was 3250 (inactive).

As for `OC(c1ccc(Cl)c(F)c1)c1ncc(-c2ccccc2Cl)[nH]1` (stereo not drawn), the fluorescence intensity is 3970 (inactive).

As for `CC(C)(C)Nc1c(N)c(=O)oc2ccccc12`, the fluorescence intensity was 17700 (active).

For `COc1cc(C(=O)NN(CCC#N)C2=NS(=O)(=O)c3ccccc32)cc(OC)c1OC`, the fluorescence intensity is 4420 (inactive).

On to `CCCCOC(=O)c1ccc(N2C(=O)CC(N3CCN(C/C=C/c4ccccc4)CC3)C2=O)cc1` (stereo not drawn), for which the fluorescence intensity is 22500 (active).

In the case of `Cc1ccc(NC(=O)[C@H](Cc2ccccc2)NC(=O)CC[C@H]2O[C@@H](n3ccc(=O)[nH]c3=O)[C@H](O)[C@@H]2O)cc1C`, the fluorescence intensity was 5530 (inactive).

`CN(C(=O)c1cccc(NC(=O)C2CCN(C(=O)OC(C)(C)C)CC2)c1)C1CCC1`: the fluorescence intensity was 4250 (inactive).

With `CC(C)NC(=O)NNc1c(Cl)cncc1Cl`, the fluorescence intensity was 3840 (inactive).

Take `COc1ccc(Cn2c(=O)oc3ccccc32)cc1`: the fluorescence intensity was 2890 (inactive).

The record behind these values is PubChem BioAssay AID624483 (NMMLSC, 2012).
